MITF primary: blocks human microphthalmia-associated transcription factor; AlphaScreen MITF homodimerization, bead proximity signal; inhibition, % at 2.6 µM; O75030; 650,000 tested, 0.91% active; in the data active = inhibition above about 50%;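 note: 0% = vehicle wells with protein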
Target sequence (O75030 whole entry, looked up): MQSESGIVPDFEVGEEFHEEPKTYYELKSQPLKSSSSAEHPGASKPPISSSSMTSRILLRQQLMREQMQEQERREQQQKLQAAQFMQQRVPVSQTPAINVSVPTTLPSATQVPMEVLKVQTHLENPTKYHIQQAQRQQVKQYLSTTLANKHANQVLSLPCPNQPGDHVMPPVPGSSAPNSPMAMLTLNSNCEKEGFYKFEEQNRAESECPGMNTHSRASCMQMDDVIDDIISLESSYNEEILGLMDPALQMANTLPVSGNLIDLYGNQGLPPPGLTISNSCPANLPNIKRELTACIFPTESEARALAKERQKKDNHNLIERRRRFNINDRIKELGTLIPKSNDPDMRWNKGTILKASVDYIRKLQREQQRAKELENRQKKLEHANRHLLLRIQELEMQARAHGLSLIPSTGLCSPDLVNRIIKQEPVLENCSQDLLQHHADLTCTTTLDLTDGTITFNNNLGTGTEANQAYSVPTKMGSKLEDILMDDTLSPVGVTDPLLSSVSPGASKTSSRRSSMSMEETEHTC
FBW7 act: activators of human E3 ligase FBW7; AlphaScreen FBW7–phospho-cyclin E peptide binding, activator screen; AID 1259310; normalized activity (activation), % at 26.1 µM; Q969H0; 650,000 tested, 0.13% active; in the data active = normalized activity above about 1.9%;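 note: purified mutant Fbw7 with reduced substrate affinity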
TEAD-YAP block: TEAD-YAP interaction inhibition. HEK-TIYL cells, TEAD-Gal4/YAP UAS-luciferase luminescence. inhibition, % at 9.12 µM. 640,000 tested, 1.4% active; in the data active = inhibition above about 32%;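 note: 0% = median of test compound wells and 100% = reference inhibitor wells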
GPR151 activ: human GPR151 activation; Q8TDV0; PathHunter beta-arrestin GPR151 cells, luminescence; activation, % at 11.2 µM; 650,000 tested, 1% active; in the data active = activation above about 4.9%;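 note: 0% = median of compound wells and 100% = cells with positive control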
Numbers without * were called inactive. Compounds with a hit are over-represented: about 3.5% of the library has one in this group of screens.

SMILES	MITF primary	FBW7 act	TEAD-YAP block	GPR151 activ
O=C1c2ccccc2C(=O)N1Cc1cccnc1	11	0	-3	1
COc1cc(Cl)c(C)cc1NC(=O)COC(=O)c1cc(O)[nH]c(=O)c1	63*	-1	18	-1
O=C1c2ccc(Oc3cccc([N+](=O)[O-])c3)cc2C(=O)N1Nc1ccco1	-2	0	0	2
Cc1cc(C)c(S(=O)(=O)Nc2ccc3c(c2)CCCN3C(=O)C(C)C)cc1C	-7	2.0*	2	1
CCn1cc(C(=O)N[C@H](Cn2nc(-c3ccc(F)c(F)c3)ccc2=O)C(C)C)cn1	0	0	1	0
CCCOC(=O)C1=C(C)NC2=C(C(=O)CC(c3ccc(Cl)cc3)C2)C1c1ccc(OCc2ccccc2)c(OC)c1 (stereo unspecified)	-2	0	-4	-1
CC1Oc2nc3ccccc3cc2CN(Cc2ccc(F)cc2)C1=O (stereo unspecified)	-1	0	32*	-1
COC(=O)c1ccc(NC(=O)c2cc([N+](=O)[O-])ccc2Br)cc1	-9	0	33*	0
O=C(Nc1cccc2ccccc12)c1cc(Cl)ccc1O	9	0	64*	-2
CC(C)(C)c1ccc(C(=O)NC(=S)Nc2ccc(S(N)(=O)=O)cc2)cc1	11	0	-5	0
CN(C)C(=O)c1ccc(S(=O)(=O)NCc2ccncc2)cc1	7	0	37*	0
Cc1cc2c(cc1C)NC(c1cc3c(cc1[N+](=O)[O-])OCO3)C1=C(CC(C)(C)CC1=O)N2 (stereo unspecified)	4	0	72*	-1
COc1ccc(N2C(N)=C(C#N)C(c3ccccc3)C3=C2CCCC3=O)cc1 (stereo unspecified)	4	0	44*	0
O=C(O)c1cc([N+](=O)[O-])ccc1C(=O)Nc1cccc(O)c1	4	0	12	-1
CCN1CCN(c2c(Cl)cccc2NC(=O)c2cccc3ccccc23)CC1	8	0	35*	2
C=CCOC(=O)C1=C(C)NC(=S)NC1c1ccc(C(=O)OC)cc1 (stereo unspecified)	1	0	36*	-1
COC(C(=O)N/N=C/c1ccc(N(C)C)cc1)c1ccccc1 (stereo unspecified)	12	0	-2	0
COc1ccnc(Cn2nc3c4c(C)c(C)sc4nc(C(C)C)n3c2=O)c1OC	-12	0	-7	0
Cc1ccc(N=Cc2ccc(O)c(O)c2O)cc1F	69*	0	10	-1
COc1cc(Nc2nccn3c(-c4ccc(C)cc4)cnc23)cc(OC)c1OC	-6	-1	46*	0
CC(C)n1cnc2c(NCc3nc4ccccc4[nH]3)nc(NCc3cccnc3)nc21	18	0	59*	-2
Cc1cc2nc(-c3ccc[nH]c3=O)[nH]c2cc1C	-11	0	86*	-11
O=C(Nc1ccc(C23CC4CC(CC(C4)C2)C3)cc1)c1cccc(Cl)c1	8	0	60*	0
Cc1cc(C)c(C#N)c(SCc2nnc(-c3ccc(Cl)cc3)o2)n1	4	0	29	-1
FC(F)(F)c1cccc(CNc2nc(NCc3cccnc3)nc3c2ncn3-c2ccccc2)c1	-8	0	48*	0
SMILES	MITF primary	FBW7 act	TEAD-YAP block	GPR151 activ
Cc1ccccc1CN(CC1CCC(C(=O)O)CC1)C(=S)Nc1c(C)cccc1C (stereo unspecified)	-2	1	6	1
Cc1cc([N+](=O)[O-])ccc1NC(=O)Cc1ccc(F)cc1	-7	0	8	0
Cc1cccc(Nc2ncnc(N)c2[N+](=O)[O-])c1	0	0	-11	1
COc1cc(/C=C2/C(=O)NC(=O)N(Cc3ccco3)C2=O)ccc1OCC(=O)O	77*	0	7	3
CCCCNc1cc(N2CCN(CCO)CC2)c2noc3c2c1C(=O)c1ccccc1-3	54*	0	20	-1
COc1ccc(NC(=O)CSc2nc3[nH]ncc3c(=O)n2-c2cccc(C)c2)c(OC)c1	15	0	2	0
COC(=O)c1ccc(CC2(C)C(=O)Nc3ccc(-c4cccnc4)cc32)o1 (stereo unspecified)	18	1	13	0
Cc1ccc2c(c1C)NC(C(=O)O)C1CC=CC21 (stereo unspecified)	65*	-1	-15	-1
O=[N+]([O-])c1ccc(OS(=O)(=O)c2ccc3ccccc3c2)c2ncccc12	2	-2	48*	1
C=CCn1c(C)cc(C(=O)CSc2nnc(N)s2)c1C	4	0	39*	-6
COc1cc(/C=N/O)ccc1OCc1ccc(C(=O)O)cc1	20	0	94*	-9
O=C(CN1CCC2(CC1)NC(=O)c1ccccc1O2)Nc1ccccc1-c1ccccc1	1	0	-5	0
CC1CN(C(=O)N2CCC(C(=O)Nc3ccccc3Cl)CC2)c2ccccc2O1 (stereo unspecified)	-9	0	-1	-2
CCOc1cc(/C=C2/C(=N)N3N=C(CC)SC3=NC2=O)ccc1OCCSc1ccc(Cl)cc1	5	0	17	0
COc1cc([N+](=O)[O-])ccc1N/C=C/C(=O)c1ccc(C)o1	1	0	35*	2
CN(C)c1cc(F)cc(-c2ccnc(Nc3ccc(-n4cnc(N5CCC(O)CC5)n4)cc3)n2)c1	-9	0	65*	3
CN1CC[C@@H](Oc2ccnc(C(=O)Nc3ccc4[nH]ncc4c3)c2)C1	11	0	66*	0
O=C(Nc1nnc(-c2ccncc2)o1)c1c(F)cccc1F	23	0	-3	1
O=c1c2ccccc2cnn1-c1nc2ccccc2[nH]1	9	0	94*	-11
CCOC(=O)Cc1csc(N/N=C\c2ccc(C(F)(F)F)cc2)n1	14	0	61*	-1
Cc1ccc(O)c2ncccc12	0	0	-11	-1
COc1cc(CN2CCN(c3ccccc3OC)CC2)c([N+](=O)[O-])cc1OC	21	0	2	0
COc1cc(/C=N\NC(=O)COc2cc(C)ccc2C(C)C)cc(OC)c1O	11	0	36*	-1
CCN(Cc1ccccc1)C(=O)Cn1ncn2cccc2c1=O	-13	0	-8	-2
CCN(CCCNC(=O)CCn1c(=O)[nH]c2ccsc2c1=O)c1cccc(C)c1	0	0	6	0
SMILES	MITF primary	FBW7 act	TEAD-YAP block	GPR151 activ
CC(C)(O)C(=O)/C=C/c1cccc([N+](=O)[O-])c1	0	0	48*	-1
Fc1ccccc1N1CCN(C(c2ccncc2)c2nnnn2C2CCCCC2)CC1 (stereo unspecified)	5	0	3	1
COc1cn(CC(=O)N2CCc3ccccc32)c(CSc2nc(C)cc(C)n2)cc1=O	28	0	-2	-2
CCOC(=O)c1sc2nccc(N(C)C)c2c1N	3	0	-18	2
CCN1/C(=C\C=C(/C)C=O)Sc2ccccc21	8	0	11	3
COc1ccc2cc3c(N)nn(C(=O)c4cc(OC)c(OC)c(OC)c4)c3nc2c1	19	0	51*	0
COc1ccc(C(=O)/C=C/Nc2ccc(O)cc2C)cc1OC	7	0	-14	-1
COc1ccc2c(CC(=O)Nc3nnc(C)s3)coc2c1	0	0	-5	0
O=C(COc1ccccc1-c1ccccc1)N/N=C\c1ccc[nH]1	6	0	51*	0
